# Screening results deposited in PubChem BioAssay by National Center for Advancing Translational Sciences (NCATS).
# HP1b chromo inh: HP1-beta chromodomain-methylated histone interaction inhibition. P83916. Potency, µM (doses to about 114 µM), inactives show at the top dose activity change, negative = inhibition, actives largely listed as inhibitors. 0.56% of 390,000 active. AlphaScreen HP1-beta / biotin-H3K9me3 peptide binding. AID 540317; further: potency means the concentration at half of the fitted maximal effect; nearly all actives have a fitted effect of over 70% in size
# Target sequence (P83916 whole entry, looked up): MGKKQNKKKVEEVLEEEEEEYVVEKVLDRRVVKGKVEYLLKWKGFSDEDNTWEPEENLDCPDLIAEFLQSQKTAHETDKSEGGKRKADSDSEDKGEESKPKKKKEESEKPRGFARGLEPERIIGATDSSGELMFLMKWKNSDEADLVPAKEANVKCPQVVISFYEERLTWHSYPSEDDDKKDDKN
#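 HP1-beta protein (50 nM final) preincubated 30 min at room temperature with biotinylated H3(1-18)K9me3 peptide (50 nM) in PBS pH 7.4, 0.01% Tween-20, then compound added for 30 min. AlphaScreen streptavidin donor/nickel chelate acceptor beads (10 ug/mL final), 30 min dark, luminescence read.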
# PLK1 PBD block: PLK1 (human) polo-box domain binding inhibition; P53350; Plk1 PBD binding of FITC phosphopeptide, fluorescence polarization; Potency, µM, for inactives: max response, negative = inhibition, most hits filed as inhibitors; 2.8% of 360,000 active; further: potency means the concentration at half of the fitted maximal effect; series mostly up to about 57 µM; on the % scale 0 is the no-effect control and ±100 the full control effect; nearly all actives have a fitted effect of over 65% in size
# BAZ2B inh: inhibitors of human BAZ2B bromodomain; AlphaScreen BAZ2B-H3K14Ac peptide displacement; AID 504333; Q9UIF8; Potency, µM (series often up to 114 µM), without a hit: at the top dose activity change, negative = inhibition, most hits filed as inhibitors; 4.4% of 360,000 active; further: potency means the concentration at half of the fitted maximal effect; on the % scale 0 is the no-effect control and ±100 the full control effect; nearly all actives have a fitted effect of over 60% in size
#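 Compounds, titrated to a top concentration of 110 uM, were incubated 30 min at room temperature with preformed BAZ2B/acetyl-K14 H3 peptide complex (50 nM each). Proximity signal was measured by AlphaScreen after 20 min with beads.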
# JMJD2A Tudor inh: blocks the human JMJD2A Tudor domain; O75164; AlphaScreen JMJD2A-Tudor / H3K4me3 peptide binding; Potency, µM (titrated, usually from 114 µM), for the others: at the highest dose activity change, negative = inhibition, actives largely listed as inhibitors; 4.4% of 390,000 active; AID 504339; further: potency means the concentration at half of the fitted maximal effect; on the % scale 0 is the no-effect control and ±100 the full control effect; nearly all actives have a fitted effect of over 50% in size
# PI5P4K alpha inh: PI5P4K alpha (human) kinase inhibition; max response, %; AID 652105; PI5P4Kalpha enzyme, ADP-Glo luminescence, 60 min; hits give low values; P48426; 1.2% of 330,000 active; active means max response of -50% or lower; inconclusive means between -30% and -50%; inactive means -30% or higher; further: value at the top dose of about 77 µM; on the % scale 0 is the no-effect control and ±100 the full control effect
# Target sequence (P48426 whole entry, looked up): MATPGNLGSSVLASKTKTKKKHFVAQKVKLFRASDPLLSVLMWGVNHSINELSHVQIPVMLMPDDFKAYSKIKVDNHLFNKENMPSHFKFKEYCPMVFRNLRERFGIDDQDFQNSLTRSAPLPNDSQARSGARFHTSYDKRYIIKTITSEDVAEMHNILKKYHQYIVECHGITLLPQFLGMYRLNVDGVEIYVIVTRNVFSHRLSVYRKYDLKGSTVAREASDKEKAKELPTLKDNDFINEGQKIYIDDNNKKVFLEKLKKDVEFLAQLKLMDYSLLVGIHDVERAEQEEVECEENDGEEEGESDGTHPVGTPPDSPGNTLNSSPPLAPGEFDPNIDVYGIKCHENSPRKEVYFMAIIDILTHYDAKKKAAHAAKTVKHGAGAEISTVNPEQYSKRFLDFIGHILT
#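 Single end-point luminescence (ADP-Glo) quantified ADP from PI5P4Kalpha turnover; ATP 5 microM final, 1 h at RT, 0.1% CHAPS and 0.28 mM EGTA in HEPES pH 7.4.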
# G9a inh: G9a (human) methyltransferase inhibition; Q96KQ7; G9a H3K9 monomethylation, AlphaScreen, 2 h; Potency, µM (doses to about 102 µM), for the others: at the highest dose activity, negative = inhibition, actives largely listed as inhibitors; 8.8% of 350,000 active; AID 504332; further: potency means the concentration at half of the fitted maximal effect; on the % scale 0 is the no-effect control and ±100 the full control effect; nearly all actives have a fitted effect of over 75% in size
#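 Step 1: enzyme (final 20 nM) with compound, 15 min RT. Step 2: substrate peptide 500 nM and SAM 20 uM, 2 h RT. Step 3: anti-H3K9me1 antibody and AlphaScreen beads, 10 min, then plate read.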
# An asterisk follows results filed as active; ? = inconclusive; nt = no result given; [ ] = another dose, or the depositor's remark. Compounds with a hit are over-represented: about 12% of the library has one in this group of screens. Unless noted, the call rests on the fitted dose curve; in most records, active means well fitted curve in the direction sought with a large enough effect; inconclusive means small, poorly fitted or top-dose-only effect, or another doubt; inactive means no such curve, though single readings can be large; an effect the other way counts as inactive or inconclusive.
SMILES,HP1b chromo inh,PLK1 PBD block,BAZ2B inh,JMJD2A Tudor inh,PI5P4K alpha inh,G9a inh
O=C1c2ccccc2CCC1CNCCc1ccc(O)cc1 (configuration not stated),nt,nt,nt,nt,nt,7.9µM*
COc1cc(OC)cc(C(=O)Nc2sc3c(c2C(N)=O)CCC3)c1,9%,-21%,3%,-17%,-8,5%
O=[N+]([O-])c1ccc(Cl)cc1N1CCCC1,10%,1%,?,-34%,2,nt
CC(c1ccco1)N(C(=O)c1ccccc1NS(=O)(=O)c1cccc([N+](=O)[O-])c1)c1ccccn1 (configuration not stated),15%,-9%,-38%,-24%,1,79µM*
Cc1cccc(C)c1NC(=O)CN(C1CCCCC1)S(C)(=O)=O,3%,-10%,12%,-6%,2,nt
Cc1ccc(Cn2cc(/C=N/Nc3ccc([N+](=O)[O-])cn3)c3ccccc32)cc1,4%,0%,-21%,-22%,14,50µM*
COc1ccc(NS(=O)(=O)c2cc(NC(=O)COc3ccccc3)ccc2N2CCOCC2)cc1,-3%[57 µM],-3%,nt,-14%,4,nt
CSc1c(-c2ccccc2)nc2ccc(Cl)cc2c1C(=O)O,17%,-5%,-35%,-2%,-2,41%[12.7 µM]
O=C(CC1(CC2=NS(=O)(=O)c3ccccc3N2)CCCC1)NCCc1ccccc1,19%,-8%,-12%,-23%,2,nt
CCCCCOc1c(Cl)cc(C(=O)N(Cc2ccc(C)o2)C2CCS(=O)(=O)C2)cc1Cl (configuration not stated),2%,nt,-14%,-18%,nt,-10%[59 µM]
CC(Oc1cccc(Cl)c1)C(=O)Nc1ccc(N2CCOCC2)cc1N1CCOCC1 (configuration not stated),-12%,4%,?,?,-3,-11%[2.33 µM]
COc1cccc(NC(=O)COC(=O)c2ccc(S(=O)(=O)NCc3ccco3)cc2)c1,-28%,-21%,?,35µM*,-7,-4%[12.7 µM]
CCCC(=O)Nc1ccc(N2CCN(C(=O)CCC)CC2)cc1,11%,-1%,-5%,-20%,nt,50µM*
Oc1c(/C=N/Nc2cccc3cccnc23)ccc2ccccc12,39%,-5%,-1%,-22%,2,?
Cc1cccc(Cn2ncc3c4sc(C)cc4n(C)c3c2=O)c1,nt,nt,nt,11%,nt,nt
Cc1cc(NC(=O)CSc2nnc(-c3ccc(Br)o3)n2Cc2ccccc2)no1,21%,-8%,-18%,-11%,0,-48%[59 µM]
O=C1CC(c2ccco2)CC2=C1C(c1ccc(O)cc1)n1nc(C(F)(F)F)nc1N2 (configuration not stated),?,nt,nt,56µM*,nt,nt
COc1ccc(Nc2nc(N/N=C/c3ccc(N(C)C)cc3)nc(C)c2[N+](=O)[O-])cc1,-8%,1%,?,?,5,5µM*
O=Cc1cc(N=Nc2cccc(C(=O)O)c2)ccc1O,9%,-20%,?,-13%,-79*,?
Cc1onc(-c2ccccc2Cl)c1C(=O)Nc1nn[nH]n1,19%,-4%,79µM*,56µM*,nt,-7%[59 µM]
CCOC(=O)C1=C(CSc2nc(-c3ccncc3)ccc2C#N)OC(N)=C(C#N)C1c1cccnc1 (configuration not stated),36%,-8%,8%,-14%,-2,35µM*
CCCCCCN1C(=O)C(O)=C(C(C)=O)C1c1ccc(Cl)cc1 (configuration not stated),17%,-21%,?,-35%,-2,-51%[12.7 µM]
COc1ccc(CCNCC(C)c2ccccc2)cc1 (configuration not stated),-38%,1%,?,7.9µM*,-10,45µM*
Cc1nn(-c2ccccc2)c2c1C(c1ccncc1)C(C#N)=C(N)O2 (configuration not stated),8%,-11%,-8%,-20%,-22,16µM*
COc1ccc(-c2csc(=Nc3ccccc3)n2CCO)cc1,?,-21%,13µM*,45µM*,2,40µM*
SMILES,HP1b chromo inh,PLK1 PBD block,BAZ2B inh,JMJD2A Tudor inh,PI5P4K alpha inh,G9a inh
O=C1c2ccccc2C(Nc2ccc3c(c2)OCCO3)N1Cc1ccc2c(c1)OCO2 (configuration not stated),-25%,1%,35µM*,40µM*,9,?
COc1ccc(C2C=C(c3ccc(F)cc3)NC(=S)N2)cc1OC (configuration not stated),?,-21%,?,-30%,-12,45µM*
NCCC(=O)N1c2ccccc2Sc2ccccc21,20%,-9%,3%,-25%,0,nt
CCN1CCN(CC(O)COc2cccc(OC)c2)CC1 (configuration not stated),25%,1%,-4%,-29%,0,56µM*
COc1ccc(-c2n[nH]c(=S)n2-c2ccccc2C)cc1OC,33%,-18%,-20%,11µM*,-8,7.9µM*
COCCCNC(=O)C1=CCN(S(=O)(=O)c2ccc(OC)cc2)CC1,59%,-17%,-12%,-6%,0,nt
COCCNc1cnn(-c2ccccc2)c(=O)c1Cl,42%,6%,18%,-20%,7,nt
O=C(NCc1ccc(Cl)cc1)NCC(F)(F)F,?,30µM*,6%,-14%[57.1 µM],-7,-2%
CCCCN(CCCNC(=O)c1cc(Nc2ccc(OC)cc2OC)nc2ccccc12)Cc1ccccc1,-20%,nt,nt,?,nt,10µM*
COCCNC(=O)C1CCC(CNS(=O)(=O)c2ccc3c(c2)CC(C)N3C(C)=O)CC1 (configuration not stated),35%,nt,-25%,-14%,nt,-30%[59 µM]
Nc1ccc(O)c(C(=O)O)c1,nt,nt,nt,nt,nt,3.2µM*
CCc1ccc(NC(=O)c2cc3c(=O)n(Cc4cccs4)ccc3nc2C)cc1,98%,nt,3%,-35%,nt,-6%[59 µM]
